Bioassay records: PubChem, NMMLSC
Most compounds without a hit are left out; they make up all but 1.2% or so of the library.
Avidin fluor – compound fluoresces at 488/530 nm on avidin beads | compound fluorescence 488/530 nm, flow cytometry; hits give high values | fluorescence (KMESF) at 10 µM | 220,000 compounds, 0.38% hits | AID 1775; in the data active = fluorescence above about 47
RGS16-Gao – RGS16-Galphao interaction regulator (human) | 220,000 compounds, 0.38% hits | bead-based flow cytometry RGS16-Galphao binding, fluorescence; actives lie on both sides | binding response (% of control), % at 10 µM;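 also: Galphao activated by GDP with aluminum fluoride before binding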
Target sequence (O15492 whole entry, looked up): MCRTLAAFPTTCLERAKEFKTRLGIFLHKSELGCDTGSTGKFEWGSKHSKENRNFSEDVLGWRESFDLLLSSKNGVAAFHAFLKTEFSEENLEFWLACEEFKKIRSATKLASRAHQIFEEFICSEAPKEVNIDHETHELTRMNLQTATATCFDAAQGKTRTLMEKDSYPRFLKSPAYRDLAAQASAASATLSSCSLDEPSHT
Target sequence (P09471 whole entry, looked up): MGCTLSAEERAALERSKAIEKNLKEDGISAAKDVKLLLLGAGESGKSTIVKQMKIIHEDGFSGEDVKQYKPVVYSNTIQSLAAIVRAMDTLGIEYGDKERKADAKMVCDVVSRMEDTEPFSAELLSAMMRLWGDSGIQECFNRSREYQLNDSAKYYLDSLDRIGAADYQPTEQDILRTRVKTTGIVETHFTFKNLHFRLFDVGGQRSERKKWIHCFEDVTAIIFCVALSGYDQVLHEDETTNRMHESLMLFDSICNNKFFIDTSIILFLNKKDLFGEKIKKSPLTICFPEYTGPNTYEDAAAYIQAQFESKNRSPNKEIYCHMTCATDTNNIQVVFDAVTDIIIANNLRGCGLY
RGS8-Gao reg – regulators of human RGS8-Galphao interaction; multiplexed bead flow cytometry, RGS8-Galphao binding; actives lie on both sides; 220,000 compounds, 0.34% hits; response (percent of control binding), % at 10 µM; P09471; AID 1423; in the data active = response below about 60% or above about 140%; inactive = in between;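 also: Galphao activated as the GDP aluminium fluoride complex binding bead-coupled RGS8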
GSH bead fluor – compound fluoresces at 488/530 nm on GSH beads; AID 1776; GSH beads flow cytometry, compound fluorescence 488/530 nm; hits give high values; 190,000 compounds, 0.25% hits; fluorescence (KMESF) at 10 µM; in the data active = fluorescence above about 89;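 also: glutathione beads carrying GST-tagged Bcl family fusion proteins plus one bare bead set; values are compound well signal with DMSO vehicle wells as background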
RGS4-Gao reg – modulates binding of RGS4 to human Galphao; P09471; binding response (% of control), % at 10 µM; Multiplexed bead flow cytometry; actives lie on both sides; 220,000 compounds, 0.33% hits; in the data active = binding response below about 49% or above about 150%; inactive = in between;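 also: fluorescent Galphao activated with aluminum fluoride binding bead-coupled RGS4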
RGS7-Gao reg – human RGS7-Galphao interaction regulation; Multiplexed bead flow cytometry, RGS7-Galphao binding; actives lie on both sides; 220,000 compounds, 0.35% hits; binding response (% of control), % at 10 µM; in the data active = binding response below about 49% or above about 150%; inconclusive = no clear call, values can overlap the other calls; inactive = in between;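 also: fluorescent Galphao held in activated GDP-AlF4 state binding bead-coupled RGS7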
RGS-Gao – regulators of human RGS4-Galphao interaction; shares compounds with RGS16-Gao; multiplexed bead flow cytometry, RGS–Galpha-o binding; RGS4–Galpha-o binding response, % at 10 µM; 1,600 compounds, 99% hits;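 also: fluorescently labeled Galpha-o bound to GDP with aluminium fluoride binding biotinylated RGS beads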
Biotin-avidin – biotin-avidin bead binding disruption counter-screen. shares compounds with RGS16-Gao. streptavidin beads, fluorescein-biotin binding, flow cytometry. inhibition, % at 10 µM. 1,700 tested, under 10 active. AID 1783;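 active = inhibition above 50%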;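 also: median green fluorescence of gated singlet beads compared with DMSO control wells; 0% = DMSO wells and 100% = complete loss of bead fluorescence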
RGS8-Gao confirm – RGS8-Galphao interaction regulation, single point confirmation; bead-based flow cytometry RGS8-Galphao binding, fluorescence; actives lie on both sides; binding response (% of control), % at 10 µM; shares compounds with RGS16-Gao; 1,700 compounds, 3% hits; in the data active = binding response below about 72% or above about 130%; inactive = in between;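 also: Galphao activated as GDP AlF4 complex before binding bead RGS8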
RGS7-Gao single – RGS7-Galphao interaction regulation, single point confirmation; response (percent of control binding), % at 10 µM; AID 1837; shares compounds with RGS16-Gao; 1,700 compounds, 7.8% hits; bead-based flow cytometry RGS7-Galphao binding; actives lie on both sides; in the data active = response below about 75% or above about 130%; inactive = in between;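 also: fluorescent Galphao activated with GDP and aluminum fluoride binding bead-coupled RGS7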
RGS16-Gao single – RGS16-Galphao interaction regulation, single point confirmation | shares compounds with RGS16-Gao | bead-based flow cytometry, RGS16-Galphao binding; actives lie on both sides | response (% of control binding), % at 10 µM | 1,700 compounds, 4% hits; in the data active = response below about 74% or above about 130%; inactive = in between;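 also: Galphao activated as the GDP aluminium fluoride complex binding bead-coupled RGS16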
RGS4-Gao confirm – confirmation of regulators of human RGS4-Galphao interaction. 1,700 compounds, 4% hits. shares compounds with RGS16-Gao. RGS4-Galphao binding, multiplexed bead flow cytometry; actives lie on both sides. binding response (% of control), % at 10 µM; in the data active = binding response below about 74% or above about 130%; inactive = in between
RGS19-Gao single – confirmation of regulators of human RGS19-Galphao interaction; response (percent of control binding), % at 10 µM; bead-based flow cytometry RGS19-Galphao binding; actives lie on both sides; shares compounds with RGS16-Gao; 1,700 compounds, 5% hits; in the data active = response below about 50% or above about 160%; inactive = in between;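 also: 100% = no compound control and 0% = blank background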
The depositor's hits bear a star; i = inactive; u = inconclusive; x = no result shown; [ ] = remark or other dose. Unless noted, no rule for the calls is given here.

SMILES | Avidin fluor | RGS16-Gao | RGS8-Gao reg | GSH bead fluor | RGS4-Gao reg | RGS7-Gao reg | RGS-Gao | Biotin-avidin | RGS8-Gao confirm | RGS7-Gao single | RGS16-Gao single | RGS4-Gao confirm | RGS19-Gao single
NCCSc1c(-c2ccc(Cl)cc2)[nH]c2ccccc12 | 6 | 106 | 102 | x | 104 | u | x | x | x | x | x | x | x
COc1cc2c(cc1OC)C(C(=O)NCc1cccnc1)C(c1cccnc1)N(C)C2=O (stereo not given) | 174* | 110 | 97 | 26 | 119 | 170*[activator] | 119* | x | x | x | x | x | x
Cc1ccc2oc(C(=O)NCc3ccc4c(c3)OCO4)c(C)c2c1 | 7 | 100 | 101 | 10 | 101 | 100 | x | x | x | x | x | x | x
Cc1ccc(S(=O)(=O)CC(=O)Nc2ccc(F)c(F)c2F)cc1 | -2 | -6.7* | 9.2* | x | -12* | u | x | -1 | 101 | 101 | 99 | 101 | 97
CC(=O)N=c1sc2ccccc2n1C | 32 | 101 | 100 | 28 | 100 | 102 | x | x | x | x | x | x | x
Cc1ccc(-c2nc(-c3ccccc3)no2)cc1 | 6 | 107 | 104 | 27 | 105 | 98 | x | x | x | x | x | x | x
COc1cc2c(cc1NC(=O)CSc1nc3ccc(C)cc3[nH]1)oc1ccccc12 | 14 | 121 | 107 | 10 | 100 | 101 | x | x | x | x | x | x | x
COc1cccc2c1NC(C(=O)O)C1CC=CC21 (stereo not given) | 6 | 63 | 54* | 6 | 70 | 36* | 70* | 0 | 100 | 76 | 96 | 89 | 94
Cn1cnnc1SCC(=O)Nc1c(F)cc(F)cc1Br | x | x | x | 41 | x | x | x | 1 | 102 | 97 | 101 | 101 | 96
Oc1[nH]c(N=C2N=c3ccccc3=N2)c2ccccc12 | 1 | 33 | 57* | x | 35* | u | x | -1 | 102 | 98 | 97 | 101 | 60
COc1cccc(C2C(C(=O)c3cc4cccc(OC)c4o3)=C(O)C(=O)N2c2cc(C)on2)c1OC (stereo not given) | -1 | 1.2* | 34* | 27 | -0.4* | 11* | x | 0 | 102 | 106 | 104 | 106 | 100
CN1C(=O)C(O)(CC(=O)c2ccccc2O)c2cc(Br)ccc21 (stereo not given) | 6 | 252 | 148*[activator] | 26 | 117 | 112 | 117* | -2 | 107 | 105 | 109 | 105 | 105
COc1ccc(NS(=O)(=O)c2ccc3c(c2)NC(=O)CO3)cc1 | 10 | 102 | 103 | 13 | 104 | 104 | x | x | x | x | x | x | x
COC(=O)c1ccccc1NS(=O)(=O)c1ccc(NC(C)=O)cc1 | 19 | 137 | 134 | 14 | 128 | 151*[activator] | 128* | 2 | 100 | 104 | 101 | 102 | 92
C=CCSc1nnc(CC(OC)OC)n1-c1ccccc1 | 25 | 111 | 108 | 10 | 105 | 107 | x | x | x | x | x | x | x
O=C1CS/C(=N/N=C/c2c[nH]c3ccccc23)N1 | 8 | 176*[activator] | 115 | x | 155*[activator] | u | x | 0 | 94 | 89 | 91 | 93 | 73
Cn1c(-c2cccc(Br)c2)cnc1NCc1cccnc1 | 14 | 106 | 104 | 28 | 104 | 97 | x | x | x | x | x | x | x
CCOc1ccc(S(=O)(=O)N/N=C(\C)C2CCCCC2)cc1 | 6 | 14* | 76 | 5 | 101 | 98 | 101* | 2 | 99 | 100 | 100 | 101 | 114
